Assay type in all cases: functional
Assay [1] concerns Plasmodium falciparum. In words: GSK_TCMDC: Inhibition of Plasmodium falciparum 3D7 in whole red blood cells, using parasite LDH activity as an index of growth. Test compounds present at 2uM.
Assay [2] relates to Plasmodium falciparum. Kind of assay: GSK_TCMDC: Inhibition of Plasmodium falciparum Dd2 in whole red blood cells, using parasite LDH activity as an index of growth. Test compounds present at 2uM.
For the next assay, the system named is HepG2. In words: GSK_TCMDC: Percent inhibition of human HepG2 cell line. Test compounds present at 10uM.

Inhibition data for ten compounds are collected here from ChEMBL document CHEMBL1157539, “Thousands of chemical starting points for antimalarial lead identification” (Nature, 2010).

For `COc1ccc(CC2(c3ccc(F)cc3)N=C(N)N(CCCc3ccc(F)c(F)c3)C2=O)cc1.O=C(O)C(F)(F)F` (stereo not given), the Inhibition (in general, the percentage by which the read-out fell short of the control) in the assay with Plasmodium falciparum [1] turned out to be 98%; with Plasmodium falciparum [2], 98%; with HepG2 it was 42%.
Regarding `Cc1ccccc1C1CCN(C2CCC(NC(=O)c3ccc(-c4ccccn4)s3)CC2)CC1` (stereo not given), the Inhibition in the assay with Plasmodium falciparum [1] was 87%; with Plasmodium falciparum [2], 17%; in the assay with HepG2 it was 32%.
`COc1cc2nc(N3CCN(C(=O)c4c(Cl)nsc4-c4ccccc4Cl)CC3)nc(N)c2cc1OC.O=C(O)C(F)(F)F`: the Inhibition in the assay on Plasmodium falciparum [1] was 100%; in the assay with Plasmodium falciparum [2], 100%; with HepG2, 57%.
Consider `CN1CCN(Cc2ccc(-c3ccc4c(Nc5cc(O)c(F)cc5Cl)ccnc4c3)o2)CC1`, for which the values for the Inhibition with Plasmodium falciparum [1], in the assay on Plasmodium falciparum [2] and in the assay with HepG2 were 100%, 99% and 27%, respectively.
For `COc1ccc(Br)cc1C1C2C(=O)N(c3ccc(Br)cc3)C(=O)C2C2(C(=O)O)CC(OCc3ccccc3)CN12` (stereo not given), in that order: 100%, 99% and 16%.
Take `COc1ccc(NC(=O)Nc2cccc(-c3ccc(-c4nc5cc(C(F)(F)F)ccc5[nH]4)cc3)c2)cc1`: the Inhibition was 100% with Plasmodium falciparum [1], 29% in the assay with Plasmodium falciparum [2] and 46% with HepG2.
On to `FC(F)(F)c1cnc(Sc2nnc(-c3ccncc3)o2)c(Cl)c1`, for which the figures for the Inhibition in the assay on Plasmodium falciparum [1], in the assay on Plasmodium falciparum [2] and with HepG2 were 96%, 96% and 10%, respectively.
In the case of `COc1ccc2nccc([C@@H](O)CN3CCC(NC(=O)c4ccc(OC)c(N)c4)CC3)c2c1.CS(=O)(=O)O`, the results for the Inhibition in the assay with Plasmodium falciparum [1], with Plasmodium falciparum [2] and in the assay with HepG2 were 93%, 0% and 9%, respectively.
The matching figures for `Cc1[nH]c(C)c(-c2ccc(-c3ccccc3)nc2)c(=O)c1Br`: 96%, 95% and 0%.
The matching figures for `O=S(=O)(Nc1cccc(CCN2CCC(N3CCCCC3)CC2)c1)c1cccc2cccnc12`: 98%, 17% and 0%.
